Source: the supplement of paper PMC11732987, “Enantioselective OTUD7B fragment discovery through chemoproteomics screening and high-throughput optimisation” (Communications Chemistry, 2025)

Assays:
Assay in all cases: log2 ratio of Biotin-Ahx-Ub-VS probe labelling (fragment/DMSO); higher = less target engagement (more negative = stronger competition), active = hit call of the paper (q ≤ 0.05, log2 ratio ≤ -1)
Details in all cases: compound concentration: 200 uM; treatment time: 3 h
USP19 = target: T1, USP19 (UniProt O94966)
T1 sequence (whole entry): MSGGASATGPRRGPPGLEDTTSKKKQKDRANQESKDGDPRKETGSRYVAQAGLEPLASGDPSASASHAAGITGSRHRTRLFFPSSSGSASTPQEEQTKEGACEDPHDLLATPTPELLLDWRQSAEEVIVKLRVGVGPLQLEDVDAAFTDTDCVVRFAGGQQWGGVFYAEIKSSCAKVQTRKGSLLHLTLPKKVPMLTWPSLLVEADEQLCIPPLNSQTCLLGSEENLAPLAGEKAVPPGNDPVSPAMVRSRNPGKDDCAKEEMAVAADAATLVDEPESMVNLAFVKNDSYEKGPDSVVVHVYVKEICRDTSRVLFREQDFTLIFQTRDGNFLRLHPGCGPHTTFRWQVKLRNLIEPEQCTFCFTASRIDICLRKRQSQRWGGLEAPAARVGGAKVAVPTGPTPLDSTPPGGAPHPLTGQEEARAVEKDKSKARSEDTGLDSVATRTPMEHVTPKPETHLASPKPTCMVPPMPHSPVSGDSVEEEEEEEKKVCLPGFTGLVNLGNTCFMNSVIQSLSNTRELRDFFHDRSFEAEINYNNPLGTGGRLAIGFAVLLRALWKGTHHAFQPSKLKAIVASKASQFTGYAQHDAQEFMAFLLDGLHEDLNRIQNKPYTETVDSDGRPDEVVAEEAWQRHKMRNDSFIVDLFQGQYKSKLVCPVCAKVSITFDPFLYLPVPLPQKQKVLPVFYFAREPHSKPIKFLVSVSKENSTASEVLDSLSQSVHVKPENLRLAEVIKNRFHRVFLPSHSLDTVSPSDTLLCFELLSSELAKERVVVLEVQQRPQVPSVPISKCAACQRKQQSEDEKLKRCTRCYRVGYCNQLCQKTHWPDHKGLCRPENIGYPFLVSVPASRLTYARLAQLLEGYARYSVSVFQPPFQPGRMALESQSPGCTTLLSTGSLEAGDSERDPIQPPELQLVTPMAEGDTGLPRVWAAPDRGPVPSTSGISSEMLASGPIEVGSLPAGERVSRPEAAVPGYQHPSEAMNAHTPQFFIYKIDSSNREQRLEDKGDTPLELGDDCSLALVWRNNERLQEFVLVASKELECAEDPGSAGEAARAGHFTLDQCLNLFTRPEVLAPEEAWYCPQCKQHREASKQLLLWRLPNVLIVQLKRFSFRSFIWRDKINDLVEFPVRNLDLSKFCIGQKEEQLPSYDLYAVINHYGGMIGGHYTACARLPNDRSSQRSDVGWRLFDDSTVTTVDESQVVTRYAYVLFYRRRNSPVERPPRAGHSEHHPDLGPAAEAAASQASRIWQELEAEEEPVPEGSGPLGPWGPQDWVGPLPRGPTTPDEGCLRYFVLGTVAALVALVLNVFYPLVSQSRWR
Method in brief: (§1)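 Triplicate samples of HEK293T lysate, 495 µg each, received fragment at 200 µM or vehicle for 3 h, followed by Biotin-Ahx-Ub-VS (0.5 µM final) for 1 h. After NeutrAvidin enrichment of labelled DUBs and LysC/trypsin digestion, peptides were run by diaPASEF LC-MS/MS. The values are average log2 fragment/vehicle ratios from global-median-normalised Spectronaut label-free quantities, tested by unpaired t-test on proteins having ≥2 unique peptides.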

USP24 = USP24 (UniProt Q9UPU5)
Chain of USP24 (Q9UPU5 whole entry): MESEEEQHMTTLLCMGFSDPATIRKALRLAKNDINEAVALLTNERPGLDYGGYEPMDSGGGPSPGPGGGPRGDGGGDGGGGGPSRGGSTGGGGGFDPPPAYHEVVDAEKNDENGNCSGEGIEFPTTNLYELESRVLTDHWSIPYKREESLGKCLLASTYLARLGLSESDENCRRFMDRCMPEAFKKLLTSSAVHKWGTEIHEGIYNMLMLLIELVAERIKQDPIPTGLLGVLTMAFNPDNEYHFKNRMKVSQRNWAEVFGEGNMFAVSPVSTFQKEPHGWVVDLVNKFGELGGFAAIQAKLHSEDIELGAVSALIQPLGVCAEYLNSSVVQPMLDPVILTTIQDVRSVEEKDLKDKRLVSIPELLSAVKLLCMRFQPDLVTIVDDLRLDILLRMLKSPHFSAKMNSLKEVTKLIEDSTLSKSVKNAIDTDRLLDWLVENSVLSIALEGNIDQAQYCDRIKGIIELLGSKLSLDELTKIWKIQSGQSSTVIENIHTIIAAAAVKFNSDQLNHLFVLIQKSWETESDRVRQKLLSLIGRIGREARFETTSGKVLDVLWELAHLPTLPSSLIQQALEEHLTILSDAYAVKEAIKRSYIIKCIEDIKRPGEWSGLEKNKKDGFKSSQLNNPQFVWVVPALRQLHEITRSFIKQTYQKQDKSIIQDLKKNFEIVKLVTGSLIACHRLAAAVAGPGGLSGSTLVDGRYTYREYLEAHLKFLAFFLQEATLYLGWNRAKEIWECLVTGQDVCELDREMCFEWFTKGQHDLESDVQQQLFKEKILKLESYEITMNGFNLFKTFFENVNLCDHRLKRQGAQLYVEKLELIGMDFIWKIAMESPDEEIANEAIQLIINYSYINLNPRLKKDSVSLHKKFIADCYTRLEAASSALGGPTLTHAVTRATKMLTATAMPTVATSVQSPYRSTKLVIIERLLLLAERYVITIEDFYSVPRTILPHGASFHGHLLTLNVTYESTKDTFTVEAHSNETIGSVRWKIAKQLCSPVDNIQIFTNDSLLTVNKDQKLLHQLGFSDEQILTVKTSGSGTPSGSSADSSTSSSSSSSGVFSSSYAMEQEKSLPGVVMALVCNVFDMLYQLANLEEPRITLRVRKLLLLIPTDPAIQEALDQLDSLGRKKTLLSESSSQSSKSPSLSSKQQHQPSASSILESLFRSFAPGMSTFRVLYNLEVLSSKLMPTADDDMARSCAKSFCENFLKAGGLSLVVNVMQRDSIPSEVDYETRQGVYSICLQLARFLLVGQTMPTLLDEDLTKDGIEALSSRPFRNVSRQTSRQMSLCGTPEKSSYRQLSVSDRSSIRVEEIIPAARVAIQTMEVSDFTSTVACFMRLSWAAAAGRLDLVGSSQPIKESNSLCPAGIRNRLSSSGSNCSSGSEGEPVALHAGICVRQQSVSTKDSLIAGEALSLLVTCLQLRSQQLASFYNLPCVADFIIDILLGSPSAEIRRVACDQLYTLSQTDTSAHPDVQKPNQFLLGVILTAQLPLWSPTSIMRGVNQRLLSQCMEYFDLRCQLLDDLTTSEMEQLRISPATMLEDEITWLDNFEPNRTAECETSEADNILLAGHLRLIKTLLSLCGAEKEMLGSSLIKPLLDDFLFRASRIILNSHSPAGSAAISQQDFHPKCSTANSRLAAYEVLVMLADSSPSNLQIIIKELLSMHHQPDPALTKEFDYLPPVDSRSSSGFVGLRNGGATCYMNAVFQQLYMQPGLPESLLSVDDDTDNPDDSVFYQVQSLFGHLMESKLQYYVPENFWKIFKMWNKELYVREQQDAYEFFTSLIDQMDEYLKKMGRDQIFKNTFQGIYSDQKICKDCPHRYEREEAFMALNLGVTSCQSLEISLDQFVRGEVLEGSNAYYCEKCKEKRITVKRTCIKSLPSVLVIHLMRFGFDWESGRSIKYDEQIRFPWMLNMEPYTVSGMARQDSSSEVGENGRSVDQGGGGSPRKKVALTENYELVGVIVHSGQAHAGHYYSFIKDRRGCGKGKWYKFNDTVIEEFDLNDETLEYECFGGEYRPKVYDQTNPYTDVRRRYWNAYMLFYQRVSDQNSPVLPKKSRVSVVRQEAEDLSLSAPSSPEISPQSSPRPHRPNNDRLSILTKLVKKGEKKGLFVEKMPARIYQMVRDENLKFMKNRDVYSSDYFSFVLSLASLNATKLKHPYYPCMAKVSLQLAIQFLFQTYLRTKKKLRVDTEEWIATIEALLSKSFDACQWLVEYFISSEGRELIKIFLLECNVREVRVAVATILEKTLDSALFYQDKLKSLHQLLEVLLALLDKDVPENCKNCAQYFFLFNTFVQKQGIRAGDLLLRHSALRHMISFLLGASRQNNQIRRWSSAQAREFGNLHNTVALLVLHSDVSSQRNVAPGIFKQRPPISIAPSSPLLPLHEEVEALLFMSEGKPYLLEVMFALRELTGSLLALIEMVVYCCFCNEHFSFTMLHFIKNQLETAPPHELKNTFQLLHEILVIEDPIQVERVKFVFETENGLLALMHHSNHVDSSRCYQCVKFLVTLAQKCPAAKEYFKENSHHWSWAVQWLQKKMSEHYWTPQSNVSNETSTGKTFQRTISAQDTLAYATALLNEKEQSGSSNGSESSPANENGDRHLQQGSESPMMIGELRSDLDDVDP
Method in brief: as §1

USP25 = target: T2, USP25 (UniProt Q9UHP3)
T2 sequence (whole entry): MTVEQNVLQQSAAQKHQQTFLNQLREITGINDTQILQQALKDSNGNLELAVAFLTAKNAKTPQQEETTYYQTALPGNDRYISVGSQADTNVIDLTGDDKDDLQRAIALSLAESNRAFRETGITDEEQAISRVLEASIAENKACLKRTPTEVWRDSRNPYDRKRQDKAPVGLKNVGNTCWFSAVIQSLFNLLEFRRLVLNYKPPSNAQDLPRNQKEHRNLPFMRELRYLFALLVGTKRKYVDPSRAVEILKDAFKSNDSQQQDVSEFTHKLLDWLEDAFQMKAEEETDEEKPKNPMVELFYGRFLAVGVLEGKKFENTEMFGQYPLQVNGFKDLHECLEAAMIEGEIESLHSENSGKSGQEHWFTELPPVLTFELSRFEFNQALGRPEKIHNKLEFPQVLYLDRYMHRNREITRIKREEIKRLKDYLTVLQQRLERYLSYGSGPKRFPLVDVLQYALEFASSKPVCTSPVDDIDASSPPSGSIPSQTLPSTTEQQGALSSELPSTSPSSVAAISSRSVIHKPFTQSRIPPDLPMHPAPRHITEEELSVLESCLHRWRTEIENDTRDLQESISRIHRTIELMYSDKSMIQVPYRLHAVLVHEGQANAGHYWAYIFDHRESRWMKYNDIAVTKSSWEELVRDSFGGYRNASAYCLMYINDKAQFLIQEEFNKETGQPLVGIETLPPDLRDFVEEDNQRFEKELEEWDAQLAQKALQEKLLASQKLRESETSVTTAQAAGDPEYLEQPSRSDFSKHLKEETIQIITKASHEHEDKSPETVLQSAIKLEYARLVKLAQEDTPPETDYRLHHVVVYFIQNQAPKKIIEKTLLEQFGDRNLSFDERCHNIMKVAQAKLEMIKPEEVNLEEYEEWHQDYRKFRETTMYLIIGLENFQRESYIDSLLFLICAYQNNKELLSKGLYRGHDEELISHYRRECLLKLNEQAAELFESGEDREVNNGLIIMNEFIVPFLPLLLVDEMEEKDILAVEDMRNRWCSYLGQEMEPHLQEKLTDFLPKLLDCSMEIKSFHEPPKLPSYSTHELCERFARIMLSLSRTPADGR
Method in brief: as §1

USP28 = target: T3, USP28 (UniProt Q96RU2)
T3 sequence (whole entry): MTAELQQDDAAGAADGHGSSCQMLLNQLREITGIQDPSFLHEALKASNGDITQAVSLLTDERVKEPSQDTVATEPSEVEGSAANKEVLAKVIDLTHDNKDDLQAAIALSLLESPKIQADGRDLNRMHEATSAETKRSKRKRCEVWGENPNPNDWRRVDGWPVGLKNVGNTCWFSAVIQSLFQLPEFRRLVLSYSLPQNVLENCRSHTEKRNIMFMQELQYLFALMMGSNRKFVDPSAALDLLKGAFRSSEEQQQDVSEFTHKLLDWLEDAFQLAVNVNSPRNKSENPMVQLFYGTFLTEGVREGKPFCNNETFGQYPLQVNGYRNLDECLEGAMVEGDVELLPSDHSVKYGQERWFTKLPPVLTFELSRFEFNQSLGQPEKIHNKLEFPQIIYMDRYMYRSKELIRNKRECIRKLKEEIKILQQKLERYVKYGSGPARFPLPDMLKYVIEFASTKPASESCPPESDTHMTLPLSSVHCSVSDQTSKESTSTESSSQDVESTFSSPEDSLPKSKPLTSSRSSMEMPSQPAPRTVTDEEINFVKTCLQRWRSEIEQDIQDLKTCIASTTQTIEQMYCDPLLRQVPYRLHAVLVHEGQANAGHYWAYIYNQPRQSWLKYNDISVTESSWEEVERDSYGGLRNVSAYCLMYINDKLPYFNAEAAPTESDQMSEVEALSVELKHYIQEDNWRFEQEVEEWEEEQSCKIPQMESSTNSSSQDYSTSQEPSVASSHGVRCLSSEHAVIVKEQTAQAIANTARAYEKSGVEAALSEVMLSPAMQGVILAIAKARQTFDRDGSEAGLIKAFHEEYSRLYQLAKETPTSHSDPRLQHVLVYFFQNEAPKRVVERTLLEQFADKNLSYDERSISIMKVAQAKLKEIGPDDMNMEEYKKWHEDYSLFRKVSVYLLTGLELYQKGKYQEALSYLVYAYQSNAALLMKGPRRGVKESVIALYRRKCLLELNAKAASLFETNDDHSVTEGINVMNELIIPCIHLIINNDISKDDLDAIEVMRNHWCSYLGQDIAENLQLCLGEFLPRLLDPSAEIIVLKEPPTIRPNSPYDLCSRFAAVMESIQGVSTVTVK
Method in brief: as §1

Measured: log2 ratio of Biotin-Ahx-Ub-VS probe labelling

O=C(CCl)N1CCC2(CCC(O)CC2)CC1
inactive: USP19 0.0572 | USP24 -0.133 | USP25 -0.0651 | USP28 -0.372
